Screening results: PubChem, National Center for Advancing Translational Sciences (NCATS)
The list is not random: actives were taken first. Their share in the collection is about 10%.
G9a inh – inhibitors of human histone lysine methyltransferase G9a | Q96KQ7 | G9a H3K9 monomethylation, AlphaScreen, 2 h | Potency, µM (highest dose often 102 µM), usual class: inhibitors | actives 8.8% (n = 350,000); also: nearly all actives have a fitted effect of over 75% in size
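AlphaScreen read-out: biotin-H3K9 peptide (500 nM) methylation by 20 nM enzyme with 20 uM SAM, 2 h at room temperature after 15 min compound preincubation; anti-monomethyl H3K9 antibody plus donor/acceptor beads, 10 min dark.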
HP1b chromo inh – inhibitors of HP1-beta chromodomain binding to methylated histone tails; P83916; AlphaScreen HP1-beta / biotin-H3K9me3 peptide binding; Potency, µM (top dose mostly 114 µM), most hits filed as inhibitors; actives 0.56% (n = 390,000); AID 540317; also: nearly all actives have a fitted effect of over 70% in size
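HP1-beta protein (50 nM final) preincubated 30 min at room temperature with biotinylated H3(1-18)K9me3 peptide (50 nM) in PBS pH 7.4, 0.01% Tween-20, then compound added for 30 min. AlphaScreen streptavidin donor/nickel chelate acceptor beads (10 ug/mL final), 30 min dark, luminescence read.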
JMJD2A Tudor – inhibitors of human JMJD2A Tudor domain; Potency, µM (highest dose often 114 µM), usual class: inhibitors; O75164; AlphaScreen JMJD2A-Tudor / H3K4me3 peptide binding; actives 4.4% (n = 390,000); also: nearly all actives have a fitted effect of over 50% in size
GLS inh – glutaminase GLS (human) inhibition | AID 624170 | O94925 | Potency, µM (doses to about 45.5 µM), most hits filed as inhibitors | GLS enzymatic activity, qHTS titration | actives 0.21% (n = 410,000)
Target sequence (O94925 whole entry, looked up): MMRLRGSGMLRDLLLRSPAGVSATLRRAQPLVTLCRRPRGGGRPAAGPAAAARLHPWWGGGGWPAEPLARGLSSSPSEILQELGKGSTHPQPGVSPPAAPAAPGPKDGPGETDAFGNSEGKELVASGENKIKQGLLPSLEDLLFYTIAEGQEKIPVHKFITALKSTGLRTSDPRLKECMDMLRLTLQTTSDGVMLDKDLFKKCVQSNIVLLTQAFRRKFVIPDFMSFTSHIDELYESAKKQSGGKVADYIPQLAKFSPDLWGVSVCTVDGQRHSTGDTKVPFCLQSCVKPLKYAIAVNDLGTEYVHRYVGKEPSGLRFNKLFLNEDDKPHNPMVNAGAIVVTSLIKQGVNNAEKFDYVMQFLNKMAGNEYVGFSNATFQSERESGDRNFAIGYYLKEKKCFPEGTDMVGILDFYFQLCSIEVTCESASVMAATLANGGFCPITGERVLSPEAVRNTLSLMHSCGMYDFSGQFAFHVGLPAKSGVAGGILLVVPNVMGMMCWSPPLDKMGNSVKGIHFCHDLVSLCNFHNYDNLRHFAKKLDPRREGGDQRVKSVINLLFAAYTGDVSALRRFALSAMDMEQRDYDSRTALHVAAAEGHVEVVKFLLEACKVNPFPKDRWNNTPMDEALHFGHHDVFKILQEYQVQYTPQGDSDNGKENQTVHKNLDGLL
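hKGA in 45 mM KH2PO4 (pH 8.2), 0.02% Tween-20 with compound, then 1mM L-Glutamine (stock as added) plus glutamate oxidase/HRP/Amplex red coupling mix. Fluorescence read initially and after 30 min at RT; signal change reflects glutamate formation.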
BAZ2B block – BAZ2B (human) inhibition; Q9UIF8; AlphaScreen BAZ2B-H3K14Ac peptide displacement; Potency, µM (highest dose often 114 µM), hits mostly inhibitors; actives 4.4% (n = 360,000); AID 504333; also: nearly all actives have a fitted effect of over 60% in size
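Complex of BAZ2B and biotin-H3K14Ac (50 nM apiece) forms over 30 min at RT, then faces library compounds up to 110 uM for another 30 min; AlphaScreen beads added, 20 min dark incubation, luminescence read.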
Each line names hits and unclear results; the compound was inactive in the other large screens; ! = repeats disagree. Calls follow the shape of the dose curve; as a rule, active = well fitted curve in the direction sought with a large enough effect; inconclusive = small, poorly fitted or top-dose-only effect, or another doubt; inactive = no such curve, though single readings can be large; an effect the other way counts as inactive or inconclusive.

Cc1cc(Br)ccc1NC(=O)C1C2CCC(O2)C1C(=O)O (centres undefined)	G9a inh 31.6µM
O=C(CCCN1C(=O)/C(=C/c2cccs2)SC1=S)Nc1ccccn1	G9a inh inconclusive, HP1b chromo inh inconclusive, JMJD2A Tudor inconclusive, BAZ2B block inconclusive
CCCn1c(SCC(=O)N2c3ccc(F)cc3CCC2C)nnc1-c1ccccn1 (centres undefined)	HP1b chromo inh inconclusive, JMJD2A Tudor 71µM
O=C(c1ccco1)N1CCN(Cc2nnc(-c3ccccc3F)o2)CC1	G9a inh 71µM, JMJD2A Tudor inconclusive
COc1ccc(C(=O)C2CCCN(C(=O)/C=C/c3ccccn3)C2)c(C)c1 (centres undefined)	none
CCCSCCCNC(=O)C1CCN(C(=O)c2cnn(-c3ccccc3)c2-n2cccc2)CC1	none
CCC/C=C/c1ccc(CN2C(CC(C)C)C(=O)N(Cc3cn(Cc4ccco4)nn3)CCS2(=O)=O)cc1 (centres undefined)	none (no result: G9a inh, HP1b chromo inh, JMJD2A Tudor, BAZ2B block)
CO/N=C/c1ccc(N2CCN(C(=O)c3cccc(C(F)(F)F)c3)CC2)c([N+](=O)[O-])c1	G9a inh inconclusive, JMJD2A Tudor inconclusive, BAZ2B block inconclusive
COc1ccccc1NC(=O)CSC(N)=O	G9a inh 35µM, JMJD2A Tudor inconclusive
O=C(NNC(=S)NC(=O)c1cccs1)c1cccnc1	G9a inh 44.7µM, GLS inh inconclusive
N#Cc1ccccc1S(=O)(=O)N1CCN(CC(O)c2ccccc2)CC1 (centres undefined)	G9a inh 16µM, HP1b chromo inh 45µM, JMJD2A Tudor 2.2µM, BAZ2B block 50µM
CN1/C(=C\C(=O)c2ccccc2Cl)c2ccccc2CC1(C)C	G9a inh inconclusive, BAZ2B block inconclusive
CC(=O)C1=C(O)C(=O)N(c2ccc(S(N)(=O)=O)cc2)C1c1ccc([N+](=O)[O-])cc1 (centres undefined)	BAZ2B block inconclusive
CC(=O)Nc1cccc(C(=O)N2CCN(S(=O)(=O)c3ccc(C4CCCCC4)cc3)CC2)c1	none (no result: G9a inh, BAZ2B block)
CC(=O)Nc1cccc(-c2ccnc3c2CC(C)(C(=O)NCc2ccc(F)c(F)c2)O3)c1 (centres undefined)	none (no result: G9a inh, HP1b chromo inh, JMJD2A Tudor, BAZ2B block)
Cc1nc(NC(=O)CN2CCOCC2)sc1C(=O)N(C)C	G9a inh inconclusive, JMJD2A Tudor 15.8µM
CCc1cccc(Nc2c([N+](=O)[O-])cc(C(=O)N3CC(=O)Nc4ccccc43)cc2[N+](=O)[O-])c1	G9a inh 25µM, HP1b chromo inh inconclusive, JMJD2A Tudor inconclusive, BAZ2B block 10µM
Nn1c(=S)[nH]c2sc3c(c2c1=O)CCCC3	none (no result: G9a inh, BAZ2B block)
Cc1ccc(C)c(N2CCN(C3(c4ccccc4)C(=O)c4ccccc4C3=O)CC2)c1	G9a inh 7.1µM, JMJD2A Tudor inconclusive, BAZ2B block 6.3µM
C#CCOCCOCCOCCNc1nc(N2CCN(C(=O)[C@H]([C@@H](C)CC)n3cc(CCCCN)nn3)CC2)nc(N2CCN(C(=O)[C@H]([C@@H](C)CC)n3cc(CCCN=C(N)N)nn3)CC2)n1	none
CCN(CC)S(=O)(=O)c1cccc(-c2n[nH]c(=S)n2C(C)COC)c1 (centres undefined)	G9a inh 10µM, JMJD2A Tudor 3.5µM
Cc1cc(C)cc(C(=O)OCC(=O)NCc2ccco2)c1	JMJD2A Tudor 89µM (no result: G9a inh, BAZ2B block)
Nc1nnnn1/N=C/c1cc(Cl)ccc1O	none
CCOC(=O)C1=NN(N=O)C2(CC(=O)N(c3cc(C)cc(C)c3)C2=O)C1 (centres undefined)	G9a inh 4.5µM
COc1ccc(N(CC(=O)NC2CCCC2)C(=O)c2ccc(C)s2)cc1OC	none
Cc1ccc(C)c(N2CCN(C(=S)Nc3ccc4nc(N5CCN(C)CC5)cc(C)c4c3)CC2)c1	G9a inh 40µM
Cc1cc(O)c(C(C)C)cc1N=Cc1ccc(N(C)C)cc1	HP1b chromo inh 44.7µM, JMJD2A Tudor 50.1µM (no result: G9a inh, BAZ2B block)
COc1ccccc1OCCCCN1CCC(C)CC1	G9a inh 25µM, HP1b chromo inh inconclusive, JMJD2A Tudor 13µM, BAZ2B block inconclusive
Cn1c(=O)c(=O)n(C)c2cc(NS(=O)(=O)c3ccc(Br)cc3)c(Cl)cc21	none
CCC1(C)CC(=O)N(c2ccc(F)c(Cl)c2)C(=O)C1	none
COc1cccc(/C=N/n2c(CO)nc3ccccc32)c1OC	none
O=C(O)c1cccc(S(=O)(=O)Nc2cccc3ccccc23)c1	G9a inh 39.8µM
COc1ccc(-c2nc(C#N)c(NCCc3ccccc3)o2)cc1OC	G9a inh inconclusive, JMJD2A Tudor inconclusive, BAZ2B block 45µM
COCCNC(=O)CCCn1c(SCc2ccccc2C)nc2c(sc3ccccc32)c1=O	none
O=C1CN(S(=O)(=O)c2cccc(C(=O)O)c2)c2ccccc2N1	G9a inh 50µM
Cc1cccc(/C=N/n2c(C)nnc2C)c1	G9a inh inconclusive
Cc1ccc(NC(=O)COc2coc(CN3c4ccccc4CC3C)cc2=O)c(C)c1 (centres undefined)	G9a inh 50µM, JMJD2A Tudor inconclusive, BAZ2B block inconclusive
Cc1cc(C)c(C)c(OCCN2CCOCC2)c1	G9a inh 79µM
Cc1ccc(-c2nnc(Nc3ccc(O)cc3)c3ccccc23)cc1S(=O)(=O)NCC1CCCO1 (centres undefined)	BAZ2B block inconclusive
Cc1cc(C)n2nc(C(=O)OCC(=O)c3ccccc3Cl)nc2n1	G9a inh inconclusive
CN(C)c1ccc(C(CNC(=O)c2ccccc2F)N2CCc3ccccc32)cc1 (centres undefined)	G9a inh inconclusive, HP1b chromo inh inconclusive, JMJD2A Tudor 10µM, BAZ2B block 16µM
CCc1nnc(NC(=O)c2cc(Cl)ccn2)s1	G9a inh 79µM, JMJD2A Tudor 16µM, BAZ2B block 20µM
Cc1cccc(OC(C)C(=O)N2CCC(c3nc4ccccc4o3)CC2)c1C (centres undefined)	none
O=C(CNC(=O)C(c1ccccc1)c1ccccc1)OCC(=O)c1ccc2ccccc2c1	none (no result: G9a inh, GLS inh, BAZ2B block)
Cc1ccc(C)c(/C(O)=C2\C(=O)C(=O)N(Cc3cccnc3)C2c2cccnc2)c1 (centres undefined)	G9a inh inconclusive, BAZ2B block 79µM
CCOc1ccc(/C=N/N2CCN(Cc3ccccc3)CC2)cc1	G9a inh 40µM, HP1b chromo inh inconclusive, JMJD2A Tudor inconclusive, BAZ2B block 50µM
CN1OC[C@@H]2CN(C(=S)NCCc3ccccc3)[C@H](c3ccc(-n4ccnc4)cc3)C[C@@H]21	none (no result: G9a inh, HP1b chromo inh, JMJD2A Tudor, BAZ2B block)
COc1cc(-c2nnc(-c3cc(OC)c(OC)c(OC)c3)o2)cc(OC)c1OC	none
COc1ccc(N(C(C)=O)S(=O)(=O)c2cc(OC)ccc2OC)cc1	none
CC1=NN(C(=O)c2ccccc2)C(O)(c2ccc(Br)cc2)C1 (centres undefined)	BAZ2B block inconclusive
Cc1ccc(NNC(=S)Nc2ccc(C(C)C)cc2)c(C)c1	G9a inh 11µM, HP1b chromo inh 22µM, JMJD2A Tudor 14µM, GLS inh inconclusive, BAZ2B block 35µM
CC1CC(C)CN(CCCSc2ccccc2)C1 (centres undefined)	G9a inh inconclusive, HP1b chromo inh inconclusive, JMJD2A Tudor 28µM, BAZ2B block inconclusive
Cc1cccc(C)c1OCC(=O)Nc1ncn[nH]1	G9a inh 14µM!, JMJD2A Tudor inconclusive, BAZ2B block 50µM
CCCc1nnc(NC(=O)CS(=O)(=O)c2ccc(C)cc2)s1	none
CN(C)c1ccc(CC(=O)N2CCCCC2c2cc(C(=O)Nc3ccccc3)no2)cc1 (centres undefined)	none (no result: G9a inh, HP1b chromo inh, JMJD2A Tudor, BAZ2B block)
CCC(C)n1c(-c2cccc(S(=O)(=O)N3CCOCC3)c2)n[nH]c1=S (centres undefined)	G9a inh 3.2µM, JMJD2A Tudor 5.6µM
